# The list is not random: actives were taken first. Their share in the collection is about 7.9%.
# KB-V1 cytotox: qHTS assay for MDR1-selective chemotherapeutics: Primary screen using the drug-selected MDR subline cells KB-V1. KB-V1 MDR cells viability, CellTiter-Glo, 72 h. Potency, µM (highest dose often 46.1 µM), usual class: cytotoxic. 400,000 tested, 3.4% active; note: % is set by controls: 0 for no effect and ±100 for the full control effect; nearly all actives have a fitted effect of over 60% in size
#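 KB-V1 MDR subline cells in DMEM (phenol-red free, 10% FBS) exposed to compounds in qHTS concentration series for 72 h at 37 degrees C. Viability read by CellTiter-Glo luminescence; concentration-effect curves fitted after normalization and correction.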
# MCF10A rereplic: A quantitative high throughput screen for small molecules that induce DNA re-replication in MCF 10a normal breast cells. MCF 10A DNA re-replication, Hoechst nuclear intensity, 48 h. Potency, µM (doses to about 46.1 µM), without a hit: at the highest dose activity, positive = re-replication, most hits filed as activators. 350,000 tested, 2.9% active. AID 624296, 2012; note: % of control where 0% means no effect; nearly all actives have a fitted effect of over 50% in size
# SW480 rerep: A quantitative high throughput screen for small molecules that induce DNA re-replication in SW480 colon adenocarcinoma cells. Potency, µM (titrated, usually from 46.1 µM), inactives show at the top dose re-replication activation, most hits filed as activators. SW480 DNA re-replication, Hoechst DNA content imaging, 48 h. 340,000 tested, 1.8% active; note: % of control where 0% means no effect; nearly all actives have a fitted effect of over 55% in size
#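 DNA re-replication was detected as more nuclei of elevated Hoechst intensity after 48 hr exposure to compound (23 nL pinned per well of 250 cells).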
# HT1080 IDH1KD tx: qHTS for induction of synthetic lethality in tumor cells producing 2HG: qHTS for the HT-1080-IDH1KD cell line; HT-1080 IDH1 knockdown viability, ATP luminescence, 48 h; Potency, µM (doses to about 46.1 µM), inactives show at the top dose activity, negative = toxicity, actives largely listed as cytotoxic; 360,000 tested, 2% active;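 note: 0% = DMSO wells and -100% = cell-free medium wells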
#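 Assay cells: HT-1080 with IDH1 knockdown, 750 per well, RPMI/5% FBS. Exposure: 48 h at 37 °C following 2 h pre-incubation. Read: CellTiter-Glo luminescence; fitted concentration-response, curve class assigned.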
# HT1080-NT tox: qHTS for induction of synthetic lethality in tumor cells producing 2HG: qHTS for the HT-1080-NT fibrosarcoma cell line; HT-1080-NT fibrosarcoma viability, CellTiter-Glo ATP luminescence, 48 h; Potency, µM (doses to about 46.1 µM), for inactives: at the top dose activity, negative = less viability, actives largely listed as cytotoxic; 360,000 tested, 1.6% active; AID 686970, 2013;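 note: NT is the 2HG producing partner of a matched IDH1 knockdown line; 0% = DMSO-treated cells and -100% = media-only wells without cells; nearly all actives have a fitted effect of over 55% in size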
#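 HT-1080-NT fibrosarcoma cells (2HG-overproducing), 750 cells/well in RPMI with 5% FBS, dosed after 2 h and incubated 48 h at 37C. CellTiter-Glo luminescence normalized to DMSO and no-cell wells; concentration-response curves fitted and classed.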
# KB-3-1 tox: qHTS assay for MDR1-selective chemotherapeutics: Primary screen using the parental adenocarcinoma cell KB-3-1; Potency, µM (series often up to 46.1 µM), most hits filed as cytotoxic; 400,000 tested, 1.4% active; KB-3-1 viability, CellTiter-Glo ATP luminescence, 72 h; note: % is set by controls: 0 for no effect and ±100 for the full control effect; nearly all actives have a fitted effect of over 60% in size
#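 KB-3-1 cells, DMEM (no phenol red) + 10% FBS; compound by pin transfer, 72 h, 37 °C. Readout: CellTiter-Glo luminescence after 10 min. Data normalized, curve-fitted.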
# Active calls of the source: *; i = inactive; ? = inconclusive; / = no result shown. Calls come from the whole dose curve; as a rule, active = well fitted curve in the direction sought with a large enough effect; inconclusive = small, poorly fitted or top-dose-only effect, or another doubt; inactive = no such curve, though single readings can be large; an effect the other way counts as inactive or inconclusive. Potency is the fitted concentration of half-maximal effect.
SMILES,KB-V1 cytotox,MCF10A rereplic,SW480 rerep,HT1080 IDH1KD tx,HT1080-NT tox,KB-3-1 tox
CC1CCCCC1NC(=O)CSc1ccc([N+](=O)[O-])cc1 (stereo not given),i,6%,-1%,2%,1%,i
O=C(NCCN1C(=O)S/C(=C\c2ccc(OC(F)F)cc2)C1=O)[C@@H]1CCCN1C(=O)c1cccs1,?,-3%,17%,5%,13%,i
c1ccc(Cn2nnc3c(N4CCc5ccccc54)ncnc32)cc1,i,2%,-3%,7%,11%,i
CSc1ccc(Cl)c(C(=O)Nc2ccc(Cl)cn2)c1,i,21µM*,21µM*,5.8µM*,6.5µM*,23µM*
Brc1ccc2[nH]c3c(c2c1)CCC3,i,-1%,14%,-21%,-13%,?
S=C(Nc1ccc(Cl)c(Cl)c1)NC1CCCCC1,16µM*,80%,3.3µM*,?,10µM*,18µM*
Cc1cc(=O)[nH]c(N/N=C/c2ccc(-c3ccc(F)cc3)o2)n1,?,?,?,8.2µM*,?,?
Cc1nn2c(COc3ccc(NC(=O)C(C)C)cc3)nnc2c2ccccc12,i,2%,-9%,-14%,-14%,i
C/C(CC(=O)NCc1ccco1)=N\NC(=O)COc1ccc(Cl)cc1Cl,?,?,10%,?,21µM*,?
C/C(=N\N1C(=O)c2ccccc2NC1c1ccco1)c1ccccc1O (stereo not given),?,4.1µM*,?,?,?,?
C#C[C@]1(O)CC[C@H]2[C@@H]3CCC4=C(CCC(=O)C4)[C@H]3CC[C@@]21C,15µM*,-2%,6%,0%,-21%,?
CC1(C(=O)Nc2ccc3c(c2)OCO3)Cc2c(-c3ccc4c(c3)OCO4)ccnc2O1 (stereo not given),?,/,/,2.1µM*,?,5.2µM*
COc1ccc(C2CC(=O)C3=C(C2)Nc2ncnn2C3c2ccccc2C)cc1 (stereo not given),16µM*,5%,3%,-6%,-3%,i
Cc1cccc(C(=O)N2CCc3cc(-c4nc(NC(=O)CN5CCCC5)sc4C)ccc32)c1,i,18µM*,?,?,?,i
CCOc1cc(C2NC(=O)NC(c3ccccc3)=C2C(C)=O)ccc1OCC(N)=O (stereo not given),i,-2%,1%,0%,2%,i
Cc1cccc(-n2c(C)cc(/C=N/NC(=O)c3cccc([N+](=O)[O-])c3C)c2C)c1,i,?,?,?,-21%,i
Cc1onc(-c2c(F)cccc2Cl)c1C(=O)OCC(=O)NC(c1ccccc1)c1ccccc1,6.5µM*,0%,13%,?,-24%,i
O=C(CSc1nc2c(c(=O)n1-c1ccc(Cl)cc1)SCC2)NCC1CCCO1 (stereo not given),i,0%,-10%,13%,-2%,i
COc1ccc(OC)c(-c2nnc3n2N=C(c2ccc(OC)c(OC4CCOC4)c2)CS3)c1 (stereo not given),?,?,?,/,/,0.12µM*
C=CC[C@@H](CC(=O)N(CCO)Cc1ccccc1)C(=O)N[C@H](COC(=O)[C@@H](CC=C)Cc1ccc(F)cc1)Cc1c[nH]c2ccccc12,?,?,0%,?,?,?
COc1ccccc1C(c1nnnn1CCc1ccccc1)N1CCCCCC1 (stereo not given),16µM*,?,?,?,?,i
CCOc1ccc(S(=O)(=O)N(CC)CC)cc1N,i,3%,-64%,-7%,2%,i
O=C(NCCC1=CCCCC1)C1CCN(S(=O)(=O)c2ccc(-n3cnnn3)cc2)CC1,i,-5%,-1%,-12%,0%,i
COc1ccc(CC(=O)Nc2ccc(-c3nc4ccccc4s3)cc2Cl)cc1,i,/,/,/,/,i
O=C(COc1ccc(S(=O)(=O)N2CCCC2)cc1Cl)N1CCN(c2ccccc2)CC1,i,-1%,0%,-1%,8%,i
SMILES,KB-V1 cytotox,MCF10A rereplic,SW480 rerep,HT1080 IDH1KD tx,HT1080-NT tox,KB-3-1 tox
O=C(Oc1cccc([N+](=O)[O-])c1)C1CCN(C(=O)c2ccc(F)cc2)CC1,i,-3%,-2%,-2%,5%,i
COc1ccc(/C=C/c2ccc(=O)n(Cc3ccccc3)n2)cc1,?,21µM*,-4%,?,-16%,i
COCCCn1c(SCc2nnc(-c3ccc(OC)c(OC)c3)o2)nnc1-c1ccncc1,i,-4%,-7%,-9%,-3%,i
Nc1ccc(S(=O)(=O)NNC(=O)C(=O)NNc2ccccc2)cc1,i,?,4%,?,10µM*,i
CCOc1ccccc1NC(=O)CSc1c(C)cnc2c1c(=O)n(C)c(=O)n2C,i,/,/,/,/,i
COc1ccc(Br)cc1/C(C)=N/NC1=NCCN1,?,?,-3%,?,-6%,?
COc1cc(OC)cc(C(=O)NC(=S)NCCc2ccccc2)c1,i,1%,?,35µM*,?,i
CC(=O)c1cccc(NC(=O)c2c(C)nn(-c3ccc(F)cc3)c2-n2cccc2)c1,?,/,/,/,/,i
CC1CC(C)(C)CC2(C1)NC(=O)N(CC(=O)NC1CCCc3ccccc31)C2=O (stereo not given),21µM*,1%,-1%,4%,9%,i
O=C(COC(=O)Cc1ccc(Br)cc1)NCc1ccccc1,i,/,/,3%,3%,i
COc1ccc(-c2sc3cc(OC)ccc3c2-c2ccc(OCCN3CCCCC3)cc2)cc1,?,/,/,16µM*,21µM*,?
CCOc1ccccc1NC(=O)C(OC(=O)c1ccc(O)cc1)c1ccccc1 (stereo not given),15µM*,9%,9%,23µM*,?,?
CN1CCN(c2ccc(-c3ccc4ccccc4n3)cc2)CC1,12µM*,13µM*,?,?,?,i

# From PubChem
